Results reported in article PMC4336329 (PLoS ONE, 2015).
About 14,000 (4.5%) of roughly 310,000 compounds showed an effect of 50% or more. The effect is printed as a negative number. Many of the other results were omitted from the sample, so strong results are more common in it than they were.

biological target: human ether-à-go-go-related gene (hERG) potassium channel (human, UniProt Q12809); assay: primary screen, population patch clamp on CHO cells stably expressing hERG; higher = less effect of the substance
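Also: peak tail current of the secondary pulse compared with the same well before compound.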

Sequence of human ether-à-go-go-related gene (hERG) potassium channel (Q12809 whole entry, looked up): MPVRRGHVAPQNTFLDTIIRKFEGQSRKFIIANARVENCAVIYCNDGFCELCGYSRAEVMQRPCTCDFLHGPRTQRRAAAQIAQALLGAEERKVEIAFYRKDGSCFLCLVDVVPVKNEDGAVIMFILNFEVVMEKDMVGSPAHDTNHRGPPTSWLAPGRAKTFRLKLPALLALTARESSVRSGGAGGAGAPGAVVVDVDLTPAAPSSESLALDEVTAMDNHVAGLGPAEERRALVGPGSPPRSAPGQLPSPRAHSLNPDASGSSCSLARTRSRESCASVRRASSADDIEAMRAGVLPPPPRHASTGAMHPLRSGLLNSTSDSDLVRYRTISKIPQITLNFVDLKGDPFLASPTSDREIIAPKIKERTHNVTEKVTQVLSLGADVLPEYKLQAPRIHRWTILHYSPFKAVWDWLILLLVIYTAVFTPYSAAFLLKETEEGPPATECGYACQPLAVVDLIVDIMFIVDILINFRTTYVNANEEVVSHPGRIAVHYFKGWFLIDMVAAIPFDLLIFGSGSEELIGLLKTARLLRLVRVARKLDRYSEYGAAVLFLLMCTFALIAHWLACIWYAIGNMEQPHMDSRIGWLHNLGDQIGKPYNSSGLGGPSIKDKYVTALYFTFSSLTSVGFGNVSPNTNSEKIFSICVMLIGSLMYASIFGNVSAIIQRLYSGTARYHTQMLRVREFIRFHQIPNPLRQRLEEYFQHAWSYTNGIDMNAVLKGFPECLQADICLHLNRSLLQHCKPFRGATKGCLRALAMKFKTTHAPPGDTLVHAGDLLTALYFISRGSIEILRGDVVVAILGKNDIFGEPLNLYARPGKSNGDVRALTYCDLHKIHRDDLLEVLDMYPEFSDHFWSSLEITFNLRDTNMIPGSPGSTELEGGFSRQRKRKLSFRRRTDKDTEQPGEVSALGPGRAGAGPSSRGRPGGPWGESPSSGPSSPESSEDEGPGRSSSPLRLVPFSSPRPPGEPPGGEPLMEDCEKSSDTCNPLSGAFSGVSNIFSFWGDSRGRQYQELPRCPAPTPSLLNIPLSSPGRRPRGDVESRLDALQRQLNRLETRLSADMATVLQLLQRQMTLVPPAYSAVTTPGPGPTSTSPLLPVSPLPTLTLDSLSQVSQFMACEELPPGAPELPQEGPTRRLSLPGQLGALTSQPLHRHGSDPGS

| SMILES | hERG current change (%, negative = inhibition) at 10uM |
| --- | --- |
| CC(C)Cc1nnc(NC(=O)C23CC4CC(CC(C4)C2)C3)s1 | 5.58% |
| COC(=O)c1ccccc1NC(=O)CSc1nnc(-c2cccnc2)o1 | -6.93% |
| O=C(NCc1ccc2c(c1)OCO2)C1CCN(S(=O)(=O)c2ccc(Br)s2)CC1 | -24% |
| Cc1oc(-c2ccc(Cl)cc2)nc1CN1CCCC(C(=O)NCCCN2CCCC2=O)C1 (centres unmarked) | -30.8% |
| CCOC(=O)N1CCN(C(=O)c2cccc(NC3=NC4CS(=O)(=O)CC4S3)c2)CC1 (centres unmarked) | 4.31% |
| COc1ccc(NC(=O)COC(=O)C2CC(=O)N(Cc3ccc(C)cc3)C2)cc1 (centres unmarked) | -12.7% |
| COc1cccc(OC)c1OCCCCCCN1CCN(C)CC1.Cl | 8.54% |
| Cc1ccc(C(=O)Nc2ccc3cn[nH]c3c2)cc1S(=O)(=O)N1CCOCC1 | -8.78% |
| CC1CCCCN1S(=O)(=O)c1ccc(C(=O)Nc2nnc(-c3ccco3)o2)cc1 (centres unmarked) | -2.35% |
| O=C(O)c1cccc(Cn2c(Cl)c(/C=N/NC(=O)c3ccccc3O)sc2=O)c1 | 12.6% |
| Cn1nc(C(=O)NCc2ccc(F)cc2)c2c1-c1ccccc1S(=O)(=O)C2 | -44.9% |
| O=C(CNC(=O)c1ccc([N+](=O)[O-])cc1)c1ccccc1 | -6.36% |
| O=C(NC1CCCCC1)c1cc2ccccc2cc1O | -12.7% |
| CCN(CC)S(=O)(=O)c1ccc(Oc2ccc(S(=O)(=O)N(CC)CC)cc2)cc1 | -22.7% |
| O=C(O)/C=C/c1ccc(O)c(O)c1 | 13.1% |
| COc1ccccc1N1CCN(Cc2cn[nH]c2-c2ccc(F)cc2)CC1 | -55.3% |
| CSc1ccc(C(=O)C2CCCN(C(=O)c3cccnc3SC)C2)cc1 (centres unmarked) | -32.4% |
| Cc1ccsc1C(=O)C1CCCN(Cc2ccc(-n3cccn3)cc2)C1 (centres unmarked) | -67.7% |
| CCOC(=O)N1CCC(NC(=O)Cn2c3c(c(-c4ccccc4Cl)cc2=O)CCC3)CC1 | -8.61% |
| CC1CC(Nc2ccccc2)=CC(=O)O1 (centres unmarked) | 24.7% |
| COc1ccc(-n2c(-c3ccc(Br)cc3)c[n+]3c2CCc2ccccc2-3)cc1.[Br-] | -85.2% |
| CCCn1nnnc1NC(=O)c1ccc(C)cc1Cl | 5.02% |
| CC(C(=O)NCCCn1ccnc1)(c1ccccc1)c1ccccc1.Cl | -73.1% |
| Cc1ccc(C(=O)N(C)CC(=O)Nc2cccc(F)c2)cc1S(=O)(=O)N1CCCCC1 | -10.5% |
| CCOc1ccc(N2CC(C(=O)NCCN3C(=O)S/C(=C\c4cccnc4)C3=O)CC2=O)cc1 (centres unmarked) | -0.149% |
| COc1ccc(N2CCN(c3ncnc4sc(C(=O)NCC5CCCO5)c(C)c34)CC2)cc1 (centres unmarked) | -63.4% |
| CCOc1ccc(OCCNC(=O)c2oc3ccccc3c2COC)cc1 | -32.5% |

| SMILES | hERG current change (%, negative = inhibition) at 10uM |
| --- | --- |
| CCc1cc2c(=O)n(CCCOC)c(SCC(=O)Nc3oc(C)c4c(C)n[nH]c(=O)c34)nc2s1 | -1.43% |
| CC(CC(=O)N1CCN(S(=O)(=O)c2ccccc2)CC1)n1cncn1 (centres unmarked) | 20.1% |
| COc1ccc(-n2c(SCC(=O)Nc3cccc(C(=O)O)c3)nnc2-c2ccco2)cc1 | 17.7% |
| CCOc1ccc(CN2CCN(C/C=C/c3ccc(OC)cc3)CC2CCO)cc1 (centres unmarked) | -88.7% |
| CCOC(=O)C(NC(=O)CC)(Nc1ccc(S(=O)(=O)Nc2ncccn2)cc1)C(F)(F)F (centres unmarked) | 22.5% |
| Cc1sc(NC(=O)c2ccco2)c(C(c2cccnc2)N2CCN(c3ccc(F)cc3)CC2)c1C (centres unmarked) | 1.92% |
| CCCCCN(C(=O)CCC(=O)OCc1ccc(C(C)(C)C)cc1)c1c(N)n(CCCC)c(=O)[nH]c1=O | -8.09% |
| CC(C)(C)c1ccc(C(=O)N2CCC(C(=O)N3CCCCC3)CC2)cc1 | -3.01% |
| COC(=O)c1ccc(OCC(O)CNCC(c2ccc(OC)cc2)N(C)C)c(OC)c1 (centres unmarked) | -21.4% |
| Cc1ccccc1NC(=O)Cc1nc(COC(=O)c2ccc(Cl)nc2)cs1 | 2.75% |
| CSc1ccc(C(=O)C2CCCN(Cc3cccc4nccnc34)C2)cc1 (centres unmarked) | -82.8% |
| O=C(CCNC(=O)c1ccccc1Cl)Nc1nc(-c2ccccc2Cl)cs1 | -7.92% |
| COc1ccc(CCC(=O)NNC(=O)c2ccc(F)cc2)cc1 | 6.02% |
| O=C(CNC(=O)c1ccccc1Cl)OCC(=O)N1CCc2ccccc21 | -10.5% |
| COc1cccc(Nc2nc(N)nc(CCl)n2)c1 | 0.476% |
| Cc1ccc2nc(Nc3ncc4c(n3)CC(C)(C)CC4=O)nc(C)c2c1 | 15.3% |
| O=c1[nH]c(N2CCN(c3ccccc3)CC2)nc2c1CCCC2 | 2.28% |
| COc1ccc(N(C(=O)c2cccnc2)S(=O)(=O)c2ccc3c4c(cccc24)C(=O)N3C)cc1 | 17.7% |
| Cc1cccc(NC(=S)NC2CCCC2)c1 | 0.919% |
| CC1CCCCN1CCCn1c(=S)[nH]c2ccccc2c1=O (centres unmarked) | -46.4% |
| CNC(=O)c1ccccc1Sc1ccccc1C#N | 19.1% |
| Cc1ccn2c(C(=O)N/N=C/c3ccc(CNC(=O)C(=O)Nc4ccc(C)c(C)c4)o3)c(C)nc2c1 | -57% |
| CCCN1CCN(CC(=O)Nc2cc(OCC)ccc2OCC)CC1.Cl | -57.6% |
| CCc1cc2c(NCCC(=O)O)nc(C)nc2s1 | 24.2% |
| O=C(NC(=O)N1CCOCC1)c1ccccc1 | 8.08% |
| Cc1ccc(CC(=O)Nc2ncc([N+](=O)[O-])s2)cc1 | 32.5% |
| Cc1onc(-c2ccccc2)c1C(=O)NNC(=S)NC(=O)/C=C/c1ccccc1 | 16.2% |

| SMILES | hERG current change (%, negative = inhibition) at 10uM |
| --- | --- |
| COc1ccc(CNC(=O)c2c(C)cc(=O)oc2C)cc1 | -26.8% |
| Cc1ccc2nc(N(CCCN(C)C)C(=O)c3ccco3)sc2c1.Cl | -65.4% |
| Cc1ccc(-c2c[n+](CC(=O)Nc3nc(-c4ccc(F)cc4)cs3)c3n2CCC3)cc1.[Cl-] | -74.2% |
| CCOc1ccc(CN(C)CC(=O)NCc2ccc(F)cc2)cc1 | -74% |
| CCOc1ccccc1N(CC(=O)NC1CCCCC1)S(=O)(=O)c1ccc(C)cc1 | -7.2% |
| Nc1nnc(/C=C/c2ccccc2Cl)s1 | 12.1% |
| COc1ccc(-c2noc(CCC(=O)NCCCN3CCC(C)CC3)n2)cc1 | -5.81% |
| NS(=O)(=O)c1ccc(CCNC(=O)CN2C(=O)c3ccccc3S2(=O)=O)cc1 | 1.3% |
| Cc1ncc([N+](=O)[O-])n1CCOC(=O)NC(Nc1ccc(F)cc1)C(Cl)(Cl)Cl (centres unmarked) | -54.6% |
| CC(C)NC(=O)c1sc(=S)n2c1[nH]c(=O)c1ccc(C(=O)NCCc3ccc(Cl)cc3)cc12 | 14.1% |
| COC(=O)c1c(NC(C)=O)sc(C(=O)Nc2ccccc2OC)c1C | 16.2% |
| COc1ccccc1NS(=O)(=O)c1ccc(NC(=O)c2nc3nc(C)cc(C(F)F)n3n2)cc1 | -13.8% |
| CCOC(=O)C1=C(COC(=O)C2CC(=O)N(c3ccc(C)cc3)C2)NC(=O)NC1C (centres unmarked) | -7.55% |
| CCO[C@H]1OC(C(=O)NCc2ccccc2)=C[C@@H](c2cn(C(C)=O)c3ccccc23)[C@@H]1CCCO | -64.3% |
| Cc1cc(C)c2c(c1)c(C)cc1nnc(SCC(=O)c3cccs3)n12 | -2.98% |
| CC(/C=C/c1ccccc1)=N/NC(=O)c1cnccn1 | 2.83% |
| O=C(N/N=C1\CCCc2ccccc21)c1ccc([N+](=O)[O-])cc1Cl | -3.01% |
| Cc1ccc2[nH]c3c(=O)n(CC(=O)NCCCN4CCN(c5ccc(F)cc5)CC4)ncc3c2c1 | 14.8% |
| O=C(CN(Cc1ccccc1)C(=O)CCC(=O)Nc1nccs1)NCc1ccc(F)cc1 | -1.38% |
| NS(=O)(=O)c1ccc(CCNC(=O)C2Cc3ccccc3CN2C(=O)c2ccco2)cc1 (centres unmarked) | 9.39% |
| Cc1cccn2c(=O)c3cc(C(=O)NCC4CCCO4)c(=N)n(CCc4ccccc4)c3nc12 (centres unmarked) | -76.7% |
| NC(=O)CSc1nnc(-c2ccc(S(=O)(=O)N3CCCCC3)cc2)n1-c1ccccc1 | -14.2% |
| CCc1ccccc1NC(=S)N(CCCN1CCOCC1)Cc1cccs1 | -53.5% |
| CCOC(=O)c1cc(C)sc1NC(=O)CSc1nccn1C | -19.9% |
| CCCCNS(=O)(=O)c1ccc2nc(-c3cccs3)cc(C(=O)NCC(OC)OC)c2c1 | 9.85% |
| Cc1nc(NCCCN2CCOCC2)c2oc3ccccc3c2n1.Cl | -15.5% |
